Laboratory results: the supplement of paper PMC12819154, “High-throughput peptide-centric local stability assay extends protein–ligand identification to membrane proteins, tissues and bacteria” (Nature Structural & Molecular Biology, 2025)
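Also: lysate desalted by size exclusion to strip endogenous ATP, peptide intensities built from DIA-NN precursor signals, and peptides missing any value discarded before comparison.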

UniProt P37440, sequence (P37440 whole entry): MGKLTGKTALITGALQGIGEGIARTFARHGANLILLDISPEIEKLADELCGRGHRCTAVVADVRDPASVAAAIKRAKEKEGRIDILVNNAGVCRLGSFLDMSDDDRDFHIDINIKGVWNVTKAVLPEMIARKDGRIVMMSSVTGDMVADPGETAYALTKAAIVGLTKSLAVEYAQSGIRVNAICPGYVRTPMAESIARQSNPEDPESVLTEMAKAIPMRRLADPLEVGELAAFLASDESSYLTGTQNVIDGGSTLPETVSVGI
UniProt P37636, sequence (P37636 whole entry): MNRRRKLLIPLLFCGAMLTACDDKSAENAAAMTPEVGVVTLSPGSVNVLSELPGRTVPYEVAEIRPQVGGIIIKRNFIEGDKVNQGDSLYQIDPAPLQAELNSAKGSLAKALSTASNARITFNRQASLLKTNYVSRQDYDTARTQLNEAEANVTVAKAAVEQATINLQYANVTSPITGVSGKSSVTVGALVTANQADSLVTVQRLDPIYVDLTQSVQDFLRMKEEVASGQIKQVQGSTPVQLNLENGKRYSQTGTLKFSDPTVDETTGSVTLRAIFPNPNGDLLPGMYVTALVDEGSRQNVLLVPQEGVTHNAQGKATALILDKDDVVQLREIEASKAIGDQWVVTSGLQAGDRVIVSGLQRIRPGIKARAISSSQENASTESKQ
UniProt P28631, sequence (P28631 whole entry): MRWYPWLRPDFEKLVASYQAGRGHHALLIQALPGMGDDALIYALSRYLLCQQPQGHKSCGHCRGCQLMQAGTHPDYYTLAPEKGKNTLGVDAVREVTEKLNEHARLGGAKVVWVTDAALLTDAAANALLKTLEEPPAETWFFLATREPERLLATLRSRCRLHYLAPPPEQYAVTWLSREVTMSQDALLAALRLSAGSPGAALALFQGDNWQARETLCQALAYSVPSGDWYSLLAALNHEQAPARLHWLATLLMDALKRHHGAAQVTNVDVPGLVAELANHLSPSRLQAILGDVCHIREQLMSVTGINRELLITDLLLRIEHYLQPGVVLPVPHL
UniProt P05719, sequence (P05719 whole entry): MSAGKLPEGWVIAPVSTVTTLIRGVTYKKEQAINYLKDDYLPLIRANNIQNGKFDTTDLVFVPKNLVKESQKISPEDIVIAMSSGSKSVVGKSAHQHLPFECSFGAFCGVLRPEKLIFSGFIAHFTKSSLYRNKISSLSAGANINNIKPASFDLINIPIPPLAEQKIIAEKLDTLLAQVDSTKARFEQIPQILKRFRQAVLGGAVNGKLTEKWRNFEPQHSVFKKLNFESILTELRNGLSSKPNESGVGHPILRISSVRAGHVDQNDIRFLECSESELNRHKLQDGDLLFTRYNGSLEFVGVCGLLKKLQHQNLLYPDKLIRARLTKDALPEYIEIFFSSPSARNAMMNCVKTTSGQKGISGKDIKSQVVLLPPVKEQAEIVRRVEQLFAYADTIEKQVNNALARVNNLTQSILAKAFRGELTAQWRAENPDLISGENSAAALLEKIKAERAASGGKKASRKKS
UniProt P07118, sequence (P07118 whole entry): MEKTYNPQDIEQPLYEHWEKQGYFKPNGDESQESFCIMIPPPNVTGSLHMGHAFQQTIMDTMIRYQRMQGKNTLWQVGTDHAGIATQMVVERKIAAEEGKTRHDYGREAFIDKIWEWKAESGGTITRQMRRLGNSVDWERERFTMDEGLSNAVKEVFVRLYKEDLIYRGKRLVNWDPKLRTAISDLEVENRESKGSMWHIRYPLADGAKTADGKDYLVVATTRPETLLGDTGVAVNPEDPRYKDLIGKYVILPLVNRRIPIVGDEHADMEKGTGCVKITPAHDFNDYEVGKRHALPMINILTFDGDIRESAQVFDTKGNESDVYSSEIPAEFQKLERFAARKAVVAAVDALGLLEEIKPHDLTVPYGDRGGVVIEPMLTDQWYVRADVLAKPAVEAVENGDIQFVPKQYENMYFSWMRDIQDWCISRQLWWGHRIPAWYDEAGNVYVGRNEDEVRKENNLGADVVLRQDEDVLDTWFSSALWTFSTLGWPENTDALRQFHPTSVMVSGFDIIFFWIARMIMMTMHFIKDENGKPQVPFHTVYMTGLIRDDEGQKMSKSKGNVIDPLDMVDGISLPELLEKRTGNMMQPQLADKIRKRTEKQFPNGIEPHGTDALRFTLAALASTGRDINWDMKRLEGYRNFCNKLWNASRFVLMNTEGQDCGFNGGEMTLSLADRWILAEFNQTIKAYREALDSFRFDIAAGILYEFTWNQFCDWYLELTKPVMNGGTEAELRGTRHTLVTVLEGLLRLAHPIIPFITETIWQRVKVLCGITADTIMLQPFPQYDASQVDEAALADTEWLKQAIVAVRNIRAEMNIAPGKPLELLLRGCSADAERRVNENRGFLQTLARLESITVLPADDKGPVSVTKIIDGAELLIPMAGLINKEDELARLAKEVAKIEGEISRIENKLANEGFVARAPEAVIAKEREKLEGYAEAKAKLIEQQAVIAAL
UniProt P76035, sequence (P76035 whole entry): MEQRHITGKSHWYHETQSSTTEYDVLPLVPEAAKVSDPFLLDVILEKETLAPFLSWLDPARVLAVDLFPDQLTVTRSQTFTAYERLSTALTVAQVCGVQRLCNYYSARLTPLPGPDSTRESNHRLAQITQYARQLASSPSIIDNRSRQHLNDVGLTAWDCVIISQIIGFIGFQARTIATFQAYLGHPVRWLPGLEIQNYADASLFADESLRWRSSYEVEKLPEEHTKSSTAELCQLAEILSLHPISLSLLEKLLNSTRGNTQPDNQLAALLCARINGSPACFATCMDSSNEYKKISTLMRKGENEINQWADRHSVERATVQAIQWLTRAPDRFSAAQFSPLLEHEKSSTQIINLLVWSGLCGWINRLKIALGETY
UniProt P76440, sequence (P76440 whole entry): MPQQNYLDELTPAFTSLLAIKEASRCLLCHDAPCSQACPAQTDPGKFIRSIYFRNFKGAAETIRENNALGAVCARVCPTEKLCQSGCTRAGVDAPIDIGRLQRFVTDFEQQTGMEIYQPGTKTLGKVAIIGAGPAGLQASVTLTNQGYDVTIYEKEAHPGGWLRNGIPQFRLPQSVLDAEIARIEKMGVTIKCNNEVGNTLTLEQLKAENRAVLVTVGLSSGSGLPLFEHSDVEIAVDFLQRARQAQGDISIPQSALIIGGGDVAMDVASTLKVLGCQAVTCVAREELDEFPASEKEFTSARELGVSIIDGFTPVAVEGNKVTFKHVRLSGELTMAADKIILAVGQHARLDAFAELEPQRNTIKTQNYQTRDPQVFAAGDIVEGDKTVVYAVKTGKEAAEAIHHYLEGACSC
UniProt P76206, sequence (P76206 whole entry): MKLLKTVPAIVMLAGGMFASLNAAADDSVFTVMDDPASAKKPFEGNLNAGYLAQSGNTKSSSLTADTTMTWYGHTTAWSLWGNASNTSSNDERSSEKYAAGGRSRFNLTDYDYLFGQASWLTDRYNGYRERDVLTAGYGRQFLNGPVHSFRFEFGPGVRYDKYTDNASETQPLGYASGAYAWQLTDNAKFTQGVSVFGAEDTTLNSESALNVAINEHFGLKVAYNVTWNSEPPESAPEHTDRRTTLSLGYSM
UniProt P76053, sequence (P76053 whole entry): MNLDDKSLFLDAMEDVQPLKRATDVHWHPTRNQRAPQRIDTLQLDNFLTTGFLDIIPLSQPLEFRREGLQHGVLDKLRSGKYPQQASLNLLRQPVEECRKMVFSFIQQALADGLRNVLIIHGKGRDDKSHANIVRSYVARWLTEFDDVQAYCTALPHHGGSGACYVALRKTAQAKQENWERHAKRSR
UniProt P28630, sequence (P28630 whole entry): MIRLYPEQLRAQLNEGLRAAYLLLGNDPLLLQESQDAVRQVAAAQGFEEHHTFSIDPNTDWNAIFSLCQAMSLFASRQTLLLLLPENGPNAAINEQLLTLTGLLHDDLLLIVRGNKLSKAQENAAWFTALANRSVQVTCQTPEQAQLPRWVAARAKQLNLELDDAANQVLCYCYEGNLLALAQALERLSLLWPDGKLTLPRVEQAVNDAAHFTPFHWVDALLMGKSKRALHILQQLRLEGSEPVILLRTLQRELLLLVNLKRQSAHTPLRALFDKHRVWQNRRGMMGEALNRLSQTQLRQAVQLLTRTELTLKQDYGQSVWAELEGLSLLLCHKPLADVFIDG
UniProt P0AAC4, sequence (P0AAC4 whole entry): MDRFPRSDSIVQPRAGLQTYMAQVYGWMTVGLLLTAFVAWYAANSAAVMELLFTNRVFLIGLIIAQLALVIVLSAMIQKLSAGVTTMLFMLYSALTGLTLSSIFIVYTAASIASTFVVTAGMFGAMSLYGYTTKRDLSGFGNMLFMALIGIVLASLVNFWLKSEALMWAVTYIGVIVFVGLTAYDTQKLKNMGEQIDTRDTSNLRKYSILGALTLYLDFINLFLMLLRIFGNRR
UniProt P52061, sequence (P52061 whole entry): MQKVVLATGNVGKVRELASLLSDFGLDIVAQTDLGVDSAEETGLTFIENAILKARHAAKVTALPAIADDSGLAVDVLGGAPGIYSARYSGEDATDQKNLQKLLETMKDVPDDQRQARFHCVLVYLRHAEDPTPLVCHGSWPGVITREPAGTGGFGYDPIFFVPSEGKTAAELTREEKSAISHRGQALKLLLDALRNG
UniProt P0AB96, sequence (P0AB96 whole entry): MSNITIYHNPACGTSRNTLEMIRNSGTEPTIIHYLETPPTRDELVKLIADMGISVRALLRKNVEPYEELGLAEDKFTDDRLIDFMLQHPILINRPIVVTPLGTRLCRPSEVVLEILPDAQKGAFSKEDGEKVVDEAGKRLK
UniProt P28634, sequence (P28634 whole entry): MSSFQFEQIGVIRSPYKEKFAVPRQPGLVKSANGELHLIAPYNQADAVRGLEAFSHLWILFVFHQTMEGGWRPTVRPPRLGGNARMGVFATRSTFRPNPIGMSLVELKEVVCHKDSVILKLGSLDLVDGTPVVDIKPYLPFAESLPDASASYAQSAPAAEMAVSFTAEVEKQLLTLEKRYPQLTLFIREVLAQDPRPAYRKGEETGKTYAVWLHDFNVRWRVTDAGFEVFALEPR
UniProt P46887, sequence (P46887 whole entry): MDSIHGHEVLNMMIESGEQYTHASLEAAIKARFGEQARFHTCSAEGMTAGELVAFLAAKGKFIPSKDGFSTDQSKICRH

What follows are targets tested with Nc1ncnc2c1ncn2[C@@H]1O[C@H](COP(=O)(O)OP(=O)(O)OP(=O)(O)O)[C@@H](O)[C@H]1O [adenosine 5'-triphosphate] (assay: log2 fold change of tryptic peptide abundance, ligand vs vehicle (limited proteolysis) (log2 ratio); higher = more trypsin-susceptible (destabilized)). Conditions: ligand concentration: 5 mM; sample: E. coli desalted lysate; replicate design: treated before aliquoting.
Description: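 HT-PELSA: desalted E. coli K-12 BW25113 lysate (with 12 mM MgCl2) incubated with 5 mM ATP (pH 7) or water for 30 min at 25 C, then a 4 min trypsin pulse at 22 C. Peptides were quantified by DIA-MS (4 replicates). Value is the peptide log2 fold change (treated/control); negative = stabilized. Scale: negative = ligand-stabilized region.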
With “UniProt P23857 (peptide sequence: ERIATAVPDKNDTVK, peptide start residue: 50)” the log2 fold change was 0.323.
“UniProt P00968 (peptide sequence: AQLGSNSTMKKHGR, peptide start residue: 931)” was tested, and the log2 fold change was 0.849.
With “UniProt P46887 (peptide sequence: GKFIPSKDGFSTDQSK, peptide start residue: 60)” the log2 fold change was 0.606.
In the case of “UniProt P27241 (peptide sequence: YTIVNVDVYEHASKEDK, peptide start residue: 90)”, the log2 fold change is reported as -0.487.
In the case of “UniProt P77766 (peptide sequence: LAQGGAVTR, peptide start residue: 133)”, the log2 fold change is reported as -0.418.
For “UniProt P76206 (peptide sequence: FEFGPGVR, peptide start residue: 152)”, the log2 fold change was 1.15.
Target “UniProt P52061 (peptide sequence: FHCVLVYLR, peptide start residue: 118)” has a log2 fold change of -0.642.
“UniProt P23830 (peptide sequence: EALGVLHFK, peptide start residue: 132)” showed a log2 fold change of -0.891.
In the case of “UniProt P27550 (peptide sequence: IAEAAVVGIPHNIK, peptide start residue: 542)”, the log2 fold change is reported as -2.61.
For “UniProt P0AAC4 (peptide sequence: SDSIVQPR, peptide start residue: 7)”, the log2 fold change was -0.368.
Work on “UniProt P76053 (peptide sequence: NVLIIHGK, peptide start residue: 116)” yielded a log2 fold change of 0.613.
“UniProt P28634 (peptide sequence: WRVTDAGFEVFALEPR, peptide start residue: 220)” was tested, and the log2 fold change was 0.789.
For “UniProt P0A9J4 (peptide sequence: HTEIDYINGFLLRR, peptide start residue: 254)”, the log2 fold change was 0.895.
For “UniProt P76440 (peptide sequence: EELDEFPASEKEFTSAR, peptide start residue: 286)”, the log2 fold change was 0.874.
“UniProt P28630 (peptide sequence: LSLLWPDGK, peptide start residue: 188)” was tested, and the log2 fold change was -0.437.
With “UniProt P07648 (peptide sequence: VKAHLTCLHTR, peptide start residue: 776)” the log2 fold change was 1.26.
For “UniProt P39353 (peptide sequence: EGVIGEILSCHTKR, peptide start residue: 135)”, the log2 fold change was -0.665.
“UniProt P0AB96 (peptide sequence: LCRPSEVVLEILPDAQK, peptide start residue: 105)” gave a log2 fold change of 0.492.
For “UniProt P37440 (peptide sequence: LADELCGR, peptide start residue: 45)”, the log2 fold change was -0.817.
“UniProt Q06065 (peptide sequence: FSSENQR, peptide start residue: 334)” showed a log2 fold change of -2.8.
For “UniProt P37636 (peptide sequence: QDYDTAR, peptide start residue: 137)”, the log2 fold change was 0.264.
For “UniProt P24255 (peptide sequence: KHNGHWTVELNSDSIPR, peptide start residue: 280)”, the log2 fold change was 0.899.
For “UniProt P00561 (peptide sequence: NKHIDLR, peptide start residue: 493)”, the log2 fold change was 1.32.
“UniProt P75830 (peptide sequence: TNLDYTR, peptide start residue: 179)” gave a log2 fold change of -0.551.
With “UniProt P31060 (peptide sequence: ALAGELPLLKGER, peptide start residue: 48)” the log2 fold change was -1.32.
Work on “UniProt P76562 (peptide sequence: EHYRLRR, peptide start residue: 544)” yielded a log2 fold change of 0.855.
Target “UniProt P07118 (peptide sequence: TGNMMQPQLADKIR, peptide start residue: 582)” has a log2 fold change of 2.07.
In the case of “UniProt P05041 (peptide sequence: APFSAFLR, peptide start residue: 239)”, the log2 fold change is reported as 0.459.
“UniProt P77754 (peptide sequence: DLNLTDAQK, peptide start residue: 54)” was tested, and the log2 fold change was -0.35.
With “UniProt P24240 (peptide sequence: YGFVFVDRDDAGNGTLTR, peptide start residue: 436)” the log2 fold change was -0.866.
Target “UniProt P05719 (peptide sequence: FDTTDLVFVPK, peptide start residue: 54)” has a log2 fold change of -0.655.
“UniProt Q46868 (peptide sequence: QVHESMPK, peptide start residue: 13)” showed a log2 fold change of -0.305.
“UniProt P09373 (peptide sequence: ALIPFGGIK, peptide start residue: 109)” showed a log2 fold change of -0.384.
Work on “UniProt P76035 (peptide sequence: TIATFQAYLGHPVR, peptide start residue: 176)” yielded a log2 fold change of 0.609.
With “UniProt P38097 (peptide sequence: VTVYEPQQAAAHSER, peptide start residue: 840)” the log2 fold change was -1.32.
Work on “UniProt P08200 (peptide sequence: AAIEYAIANDRDSVTLVHK, peptide start residue: 212)” yielded a log2 fold change of -0.698.
“UniProt P15047 (peptide sequence: IGMSAYGASK, peptide start residue: 139)” showed a log2 fold change of -1.47.
“UniProt P45395 (peptide sequence: LHVPLICITGRPESSMAR, peptide start residue: 122)” showed a log2 fold change of 1.09.
With “UniProt P10121 (peptide sequence: KRGFFSWLGFGQK, peptide start residue: 6)” the log2 fold change was 0.814.
Target “UniProt P28631 (peptide sequence: YLLCQQPQGHK, peptide start residue: 47)” has a log2 fold change of -0.546.
